Reference: PubChem BioAssay (EPA / NIEHS)
Values joined by “and” are separate entries in the source; they are usually repeats but may differ in a detail not shown here. Equal values may be shown once. Results filed as inconclusive are left out. Some structures have more than one record in an assay (separate samples or runs), and their calls can disagree. Active and inactive are the calls of the source. How the source made its calls, unless noted: active means hit-call score of the fitted dose curve at least 0.9, where 1 is the maximum; inactive means score below 0.9.

Key:
[1] = read-out: Monocyte Chemoattractant Protein-1 (MCP1), CCL2 (gene 6347); assay: BSK_SAg_MCP1: BioMAP Diversity Plus: SAg Assay for Monocyte Chemoattractant Protein-1 (MCP1) Biomarker Activity (AID 2283090); details: primary human HUVEC with PBMC; actives raise or lower the signal
Procedure, shortened: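 Values derive from bidirectional fitting of ELISA-measured MCP1 against DMSO controls. Readings were taken 24 h after dosing human vascular endothelial cells co-cultured with peripheral blood mononuclear cells under superantigen stimulation.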

[2] = read-out: E-selectin (Homo sapiens) (UniProt P16581); assay: BSK_SAg_Eselectin: BioMAP Diversity Plus: SAg Assay for Eselectin Biomarker Activity (AID 2283091); details: primary human HUVEC with PBMC; actives raise or lower the signal
Procedure, shortened: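 Co-culture: HUVEC + PBMC. Dose compound; 24 h. ELISA for E-selectin. Bidirectional fit vs DMSO.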

[3] = read-out: Monokine induced gamma interferon (MIG), CXCL9 (gene 4283); assay: BSK_SAg_MIG: BioMAP Diversity Plus: SAg Assay for Monokine induced gamma interferon (MIG) Biomarker Activity (AID 2283092); details: primary human HUVEC with PBMC; actives raise or lower the signal
Procedure, shortened: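 Values reflect bidirectional fitting of ELISA-measured MIG against DMSO vehicle, taken 24 h after dosing of a co-culture of human umbilical vein endothelial cells and peripheral blood mononuclear cells.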

[4] = BSK_SAg_PBMCCytotoxicity: PBMC Cytotoxicity Assessment in the BioMAP Diversity Plus: SAg Assay (AID 2283093); details: primary human HUVEC with PBMC;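 further: PBMC viability measured as Alamar Blue reduction fluorescence at 546/580 nm; fitted both ways against DMSO so a hit may be loss or gain of signal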;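 on AC50: PBMC superantigen activated with SEB plus TSST-1 one hour after compound addition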
Procedure, shortened: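 Alamar Blue reduction (6 h, 546/580 nm) reports PBMC cytotoxicity after 90 h superantigen activation (SEB, TSST-1; 20 ng/mL final each) with 1 h compound pre-treatment. Gain or loss of signal fitted versus DMSO.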

[5] = read-out: Interleukin-8 (IL8), CXCL8 (gene 3576); assay: BSK_SAg_IL8: BioMAP Diversity Plus: SAg Assay for Interleukin-8 (IL8) Biomarker Activity (AID 2283094); details: primary human HUVEC with PBMC; actives raise or lower the signal
Procedure, shortened: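 Chemicals were dosed onto a human endothelial–PBMC co-culture, and IL-8 was quantified by ELISA after 24 h. Both increases and decreases were fitted relative to DMSO.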

[6] = BSK_SAg_Proliferation: Cell Proliferation Assessment in the BioMAP Diversity Plus: SAg Assay (AID 2283095); details: primary human HUVEC with PBMC;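 further: relative cell number as total protein by SRB absorbance in sub-confluent culture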
Procedure, shortened: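 Absorbance of sulforhodamine B at 560 nm reports total protein in a human vascular endothelial/PBMC co-culture after 96 h chemical exposure. Gain or loss of signal is fitted in both directions against DMSO.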

[7] = BSK_SAg_SRB: Viability Assessment in the BioMAP Diversity Plus: SAg Assay (AID 2283096); details: primary human HUVEC with PBMC;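 further: cells read one day after compound addition; hits may be either gain or loss of signal compared with DMSO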
Procedure, shortened: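 This overt-cytotoxicity endpoint quantifies protein in human endothelial/PBMC co-cultures at 24 h using SRB absorbance (560 nm) after trichloroacetic acid fixation. Values reflect signal change from the DMSO negative control, fitted bidirectionally.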

[8] = target: human CYP19A1, CYP19A1 (gene 1588) (UniProt P11511); assay: NVS_ADME_hCYP19A1: NovaScreen (NVS) CYP450-related Enzyme Activity (ADME) Assay for human CYP19A1 (AID 2283098; active means hit-call score of the fitted dose curve at least 0.9, where 1 is the maximum)
Chain of human CYP19A1, CYP19A1 (gene 1588) (P11511 whole entry, looked up): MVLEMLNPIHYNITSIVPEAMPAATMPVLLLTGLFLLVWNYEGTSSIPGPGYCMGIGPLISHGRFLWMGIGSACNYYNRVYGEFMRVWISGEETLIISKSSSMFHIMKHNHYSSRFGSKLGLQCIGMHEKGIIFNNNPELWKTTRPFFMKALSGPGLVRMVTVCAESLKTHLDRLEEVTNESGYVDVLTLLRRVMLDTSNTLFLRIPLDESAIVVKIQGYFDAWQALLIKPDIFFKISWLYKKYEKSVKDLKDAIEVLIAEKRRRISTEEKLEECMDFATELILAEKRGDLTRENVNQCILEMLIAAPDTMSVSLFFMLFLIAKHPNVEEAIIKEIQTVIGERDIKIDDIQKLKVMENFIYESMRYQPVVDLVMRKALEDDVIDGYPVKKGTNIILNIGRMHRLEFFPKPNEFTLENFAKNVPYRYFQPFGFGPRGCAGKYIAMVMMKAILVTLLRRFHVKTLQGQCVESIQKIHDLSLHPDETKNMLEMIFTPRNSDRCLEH
Procedure, shortened: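 Compounds were first screened at 10 uM in duplicate against purified enzyme, with a fluorogenic substrate and fluorescence intensity detection after 0.5 h. Inhibition appears as reduced signal against acetonitrile control.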

[9] = target: human CYP1A1, CYP1A1 (gene 1543) (UniProt P04798); assay: NVS_ADME_hCYP1A1: NovaScreen (NVS) CYP450-related Enzyme Activity (ADME) Assay for human CYP1A1 (AID 2283100; active means hit-call score of the fitted dose curve at least 0.9, where 1 is the maximum)
Chain of human CYP1A1, CYP1A1 (gene 1543) (P04798 whole entry, looked up): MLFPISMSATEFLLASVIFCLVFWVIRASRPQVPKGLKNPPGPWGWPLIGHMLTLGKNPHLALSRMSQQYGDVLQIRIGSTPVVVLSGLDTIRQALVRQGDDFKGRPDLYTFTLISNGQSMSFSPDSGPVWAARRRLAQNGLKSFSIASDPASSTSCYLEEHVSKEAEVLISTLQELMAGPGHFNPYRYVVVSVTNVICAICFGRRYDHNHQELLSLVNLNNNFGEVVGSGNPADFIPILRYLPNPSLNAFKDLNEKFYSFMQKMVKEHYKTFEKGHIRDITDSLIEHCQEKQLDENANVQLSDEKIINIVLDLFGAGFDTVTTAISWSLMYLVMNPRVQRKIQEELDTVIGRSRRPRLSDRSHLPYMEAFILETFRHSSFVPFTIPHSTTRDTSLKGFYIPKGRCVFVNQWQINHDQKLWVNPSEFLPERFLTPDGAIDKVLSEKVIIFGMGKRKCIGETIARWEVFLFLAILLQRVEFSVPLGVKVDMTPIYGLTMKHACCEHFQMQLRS
Procedure, shortened: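 Recombinant hCYP1A1 + fluorogenic substrate, cell-free; 1 h; fluorescence read. Single-point 10 uM (duplicate) → concentration series, max 20 uM. Acetonitrile negative control.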

[10] = target: human CYP2A6, CYP2A6 (gene 1548) (UniProt P11509); assay: NVS_ADME_hCYP2A6: NovaScreen (NVS) CYP450-related Enzyme Activity (ADME) Assay for human CYP2A6 (AID 2283099; active means hit-call score of the fitted dose curve at least 0.9, where 1 is the maximum)
Chain of human CYP2A6, CYP2A6 (gene 1548) (P11509 whole entry, looked up): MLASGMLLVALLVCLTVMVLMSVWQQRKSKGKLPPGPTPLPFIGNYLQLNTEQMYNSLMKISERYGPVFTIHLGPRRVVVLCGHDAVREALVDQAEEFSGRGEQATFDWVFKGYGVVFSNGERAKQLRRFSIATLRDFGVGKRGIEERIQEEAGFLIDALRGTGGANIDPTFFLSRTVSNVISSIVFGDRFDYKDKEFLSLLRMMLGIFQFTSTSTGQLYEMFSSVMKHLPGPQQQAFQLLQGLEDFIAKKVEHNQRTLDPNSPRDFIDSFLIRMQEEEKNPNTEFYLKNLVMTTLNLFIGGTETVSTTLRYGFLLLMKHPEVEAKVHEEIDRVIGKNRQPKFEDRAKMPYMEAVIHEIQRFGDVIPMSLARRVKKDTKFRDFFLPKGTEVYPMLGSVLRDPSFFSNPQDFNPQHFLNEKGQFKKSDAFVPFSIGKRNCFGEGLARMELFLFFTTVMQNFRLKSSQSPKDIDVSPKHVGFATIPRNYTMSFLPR
Procedure, shortened: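 Fluorescent substrate turnover by recombinant CYP2A6 (insect cell source), 0.5 h read. Screen: 10 uM, duplicate; threshold hits (e.g. 30% inhibition) → singleton concentration-response, top 20 uM. Positive and negative controls on every plate.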

Measured: AC50

Chain of E-selectin (Homo sapiens) (P16581 whole entry, looked up): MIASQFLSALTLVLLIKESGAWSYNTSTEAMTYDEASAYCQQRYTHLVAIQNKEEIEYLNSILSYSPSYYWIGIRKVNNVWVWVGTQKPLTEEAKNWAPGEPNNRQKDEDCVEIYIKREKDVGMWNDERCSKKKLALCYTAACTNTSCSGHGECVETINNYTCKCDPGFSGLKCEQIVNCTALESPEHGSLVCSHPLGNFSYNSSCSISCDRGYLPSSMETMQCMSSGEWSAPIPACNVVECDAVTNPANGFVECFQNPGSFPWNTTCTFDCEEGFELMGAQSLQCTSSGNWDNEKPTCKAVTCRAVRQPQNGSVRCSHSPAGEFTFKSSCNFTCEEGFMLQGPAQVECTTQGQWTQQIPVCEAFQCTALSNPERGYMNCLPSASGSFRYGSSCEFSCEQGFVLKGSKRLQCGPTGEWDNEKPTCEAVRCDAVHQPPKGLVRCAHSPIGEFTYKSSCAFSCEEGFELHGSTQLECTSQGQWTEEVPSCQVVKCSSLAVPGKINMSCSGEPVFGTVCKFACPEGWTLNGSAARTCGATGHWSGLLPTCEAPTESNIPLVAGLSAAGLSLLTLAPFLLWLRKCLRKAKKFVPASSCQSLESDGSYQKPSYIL

CCCCNC(=O)n1c(NC(=O)OC)nc2ccccc21
inactive: [1] | [2] | [3] | [4] | [5]
active: [6] 6.25 µM | [7] 12.3 µM

CC(C)Oc1cc(-n2nc(C(C)(C)C)oc2=O)c(Cl)cc1Cl
active: [1] 29.9 µM | [2] 30.3 µM | [3] 31.9 µM | [4] 34.4 µM | [5] 31.2 µM | [6] 31.3 µM | [7] 30.5 µM

COC(=O)C(C)Oc1ccc(Oc2ccc(Cl)cc2Cl)cc1 (configuration not stated)
active: [1] 20 µM
inactive: [1] | [2] | [3] | [4] | [5] | [6] | [7]

Fc1ccc(Oc2ccnc3cc(Cl)cc(Cl)c23)cc1
active: [1] 28.2 µM | [2] 20.5 µM | [3] 30.6 µM | [4] 31.4 µM | [5] 15.9 µM | [6] 22.7 µM | [7] 25.5 µM

N#Cc1nn(-c2c(Cl)cc(C(F)(F)F)cc2Cl)c(N)c1S(=O)C(F)(F)F (configuration not stated)
active: [1] 30 µM | [2] 29.8 µM | [3] 35 µM | [4] 5.04 µM | [5] 27.8 µM | [6] 15.6 µM | [7] 34 µM

COc1nc(C)nc(NC(=O)NS(=O)(=O)c2ccccc2CCC(F)(F)F)n1
not listed: [8] | [9] | [10]
inactive: all other assays above

CC1=C(C(=O)Nc2ccccc2)SCCO1
not listed: [8] | [9] | [10]
inactive: all other assays above

Cc1ccc(-c2c(Cl)nc(C#N)n2S(=O)(=O)N(C)C)cc1
inactive: [4]
active: [1] 24.7 µM | [2] 13.5 µM | [3] 28.8 µM | [5] 13.4 µM | [6] 30 µM | [7] 25 µM

Cc1c(F)c(F)c(COC(=O)C2C(/C=C(\Cl)C(F)(F)F)C2(C)C)c(F)c1F (configuration not stated)
inactive: [1] | [3] | [4] | [5]
active: [2] 12.5 µM | [6] 26.6 µM | [7] 25.9 µM

CNC(=O)ON=CC(C)(C)SC
not listed: [8] | [9] | [10]
inactive: all other assays above

CCCCNC(=O)OCC#CI
active: [1] 29.2 µM and 26.1 µM | [2] 25 µM and 22.7 µM | [3] 35.1 µM and 36.5 µM | [4] 7.02 µM and 7.09 µM | [5] 22.1 µM and 14.7 µM | [6] 2.71 µM and 2.68 µM | [7] 28.6 µM

CO/C=C(/C(=O)OC)c1ccccc1Oc1cc(Oc2ccccc2C#N)ncn1
inactive: [1] | [3] | [4] | [7] | [8]
active: [1] 26.6 µM and 25.4 µM | [2] 17.4 µM [middle of 4 runs] | [3] 34.9 µM and 34.2 µM and 30 µM | [4] 6.9 µM and 5.28 µM and 13 µM | [5] 12.5 µM [middle of 4 runs] | [6] 13.9 µM [middle of 4 runs] | [7] 21.1 µM and 15.4 µM

O=C(Nc1ccccc1)Nc1ccnc(Cl)c1
active: [2] 14.2 µM | [5] 20 µM | [6] 33.5 µM | [9] 9.34 µM
not listed: [10]
inactive: all other assays above

OC(c1ccc(Cl)cc1)(c1cncnc1)c1ccccc1Cl (configuration not stated)
active: [1] 25.5 µM | [2] 26.5 µM | [3] 32.9 µM | [4] 3.45 µM | [6] 11.7 µM | [7] 29.3 µM | [10] 2.37 µM | [9] 8.07 µM
